{"source": "PubChem BioAssay AID463187", "about": "(University of Pittsburgh Molecular Library Screening Center, 2010)", "note": "In all, about 220,000 compounds went through this assay and about 1,500 (0.68%) were called active. The full list was thinned out, with actives kept by preference. A number with no mark means an inactive call.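 How the source made its calls: active means Hck-Nef kinase inhibition above about 50% (limit read from the data); inactive means inhibition below that limit.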", "data": [{"target": "Tyrosine-protein kinase HCK (Homo sapiens) (UniProt P08631)", "sequence (P08631 whole entry, looked up)": "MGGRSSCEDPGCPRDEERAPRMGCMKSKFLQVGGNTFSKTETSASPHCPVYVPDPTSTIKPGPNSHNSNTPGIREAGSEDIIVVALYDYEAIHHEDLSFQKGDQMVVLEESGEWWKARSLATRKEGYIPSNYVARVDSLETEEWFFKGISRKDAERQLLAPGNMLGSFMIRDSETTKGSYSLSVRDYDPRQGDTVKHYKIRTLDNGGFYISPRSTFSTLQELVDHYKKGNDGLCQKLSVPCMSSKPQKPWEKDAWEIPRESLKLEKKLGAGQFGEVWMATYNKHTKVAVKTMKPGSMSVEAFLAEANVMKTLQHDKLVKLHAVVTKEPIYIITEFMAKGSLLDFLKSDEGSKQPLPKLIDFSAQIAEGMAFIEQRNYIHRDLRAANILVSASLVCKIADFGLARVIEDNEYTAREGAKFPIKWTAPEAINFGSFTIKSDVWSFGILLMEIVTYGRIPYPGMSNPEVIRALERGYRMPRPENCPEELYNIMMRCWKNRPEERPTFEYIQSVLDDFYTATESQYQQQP", "test": "inhibitors of Nef-activated human Hck kinase, primary screen, biochemical, Z-Lyte FRET, 384-well, Hck-YEEI (AID 463187);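 further: 0% = DMSO with Hck plus Nef and 100% = Hck alone without Nef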", "conditions": "Recombinant Hck-YEEI plus Nef, Z-Lyte FRET kinase assay; at 20 µM; hits give high values", "values": [{"smiles": "Clc1ccccc1CSc1nnc(-c2ccco2)c(-c2ccco2)n1", "inhibition": "21.2%"}, {"smiles": "CCS(=O)(=O)c1ccc2c(c1)N(S(=O)(=O)c1ccccc1)CC(C(=O)O)O2", "note": "(centres undefined)", "inhibition": "1.06%"}, {"smiles": "O=C(COC(=O)CSc1nnc(-c2ccc(Cl)cc2)o1)Nc1cc(Cl)cc(Cl)c1", "inhibition": "3.81%"}, {"smiles": "Cc1c(C(=O)Nc2ccccc2Cl)oc2ccc(S(=O)(=O)N3CCC4(CC3)OCCO4)cc12", "inhibition": "74.2% (active)"}, {"smiles": "Cc1ccc(-n2c(=O)c(C#N)cc3c(=O)n4ccccc4nc32)cc1C", "inhibition": "73.3% (active)"}, {"smiles": "Clc1ccc2c(c1)C1=C(C(c3ccncc3)O2)C(c2ccc(Br)cc2)n2ncnc2N1", "note": "(centres undefined)", "inhibition": "83.6% (active)"}, {"smiles": "C=C(C)COc1ccc(-c2n[nH]c(C)c2-c2ccccc2)c(O)c1", "inhibition": "-0.0537%"}, {"smiles": "CCOc1ccccc1Oc1cn[nH]c1-c1ccc(OC)cc1O", "inhibition": "26.3%"}, {"smiles": "Cc1c(CCOC(=O)CC23CC4CC(CC(C)(C4)C2)C3)sc[n+]1Cc1ccc([N+](=O)[O-])cc1", "inhibition": "6.69%"}, {"smiles": "COC(=O)c1ccc(OCC(O)CN(CCO)CC(O)Cn2ccc3ccccc32)cc1", "note": "(centres undefined)", "inhibition": "60.4% (active)"}, {"smiles": "CO/N=C(\\N)c1ccc([N+](=O)[O-])cc1", "inhibition": "3.14%"}, {"smiles": "O=c1cc(-c2ccccc2)[nH]c2cc(F)ccc12", "inhibition": "2.23%"}, {"smiles": "CCC(O)C1CCN(Cc2cn(-c3ccc(OC)cc3)nc2-c2cccc(F)c2)CC1", "note": "(centres undefined)", "inhibition": "-11.2%"}, {"smiles": "Cc1nn(C)cc1CNC(=O)Nc1ccc(Cl)cc1", "inhibition": "12.3%"}, {"smiles": "Cc1cc(C)c2c(n1)nn1c(N3CCN(c4cccc(Cl)c4)CC3)cc(C)nc21", "inhibition": "35.2%"}, {"smiles": "CC(C)NC(=O)/C(C#N)=C\\c1ccc(N(C)C)c(Br)c1", "inhibition": "7.25%"}, {"smiles": "Cc1[nH]nc(-c2ccc(OCc3cnn(-c4ccccc4)c3)cc2O)c1Oc1ccc(Cl)cc1", "inhibition": "0.631%"}, {"smiles": "C/C(CC(=O)Nc1ccc(C)cc1C)=N\\NC(=O)C(C)C", "inhibition": "14.7%"}, {"smiles": "CC1(C)CC(=O)C(C2c3ccccc3S(=O)(=O)c3ccccc32)C(=O)C1", "inhibition": "2.74%"}, {"smiles": "CCc1cccc2c(=O)c(C(=O)NCCCOC)c[nH]c12", "inhibition": "-18.3%"}, {"smiles": "CCOC(=O)N/N=C/c1cccnc1", "inhibition": "-26.2%"}, {"smiles": "Cc1ccc(-n2c(C)cc(/C=N/Nc3ccc([N+](=O)[O-])cn3)c2C)c(C)c1", "inhibition": "0.189%"}, {"smiles": "CCN(CC)CCn1c(N)c(S(=O)(=O)c2ccccc2)c2nc3ccccc3nc21", "inhibition": "11.1%"}, {"smiles": "Cc1cc(/C=C2/C(=N)N3C(=NC2=O)SN=C3S(C)(=O)=O)c(C)n1-c1ccccc1", "inhibition": "0.408%"}, {"smiles": "COc1ccc(NC(=S)NCc2cccs2)c(OC)c1", "inhibition": "0.854%"}, {"smiles": "Cc1c(Nc2nc3ccccc3nc2NS(=O)(=O)c2cccs2)c(=O)n(-c2ccccc2)n1C", "inhibition": "-1.3%"}, {"smiles": "CC(C)Oc1ccc(C(=O)NC(C)(C)CO)cc1", "inhibition": "4.72%"}, {"smiles": "CCN(CC)c1ccc2cc(C(N)=O)/c(=N\\NC(=O)c3ccncc3)oc2c1", "inhibition": "-3.77%"}, {"smiles": "O=[N+]([O-])c1cc(Cl)cc(/C=N/NC(=S)Nc2cc(S(=O)(=O)N3CCOCC3)ccc2Cl)c1O", "inhibition": "68.6% (active)"}, {"smiles": "C=CCn1c(=N)n(CC(O)COc2ccc(OC)cc2)c2ccccc21", "note": "(centres undefined)", "inhibition": "16%"}, {"smiles": "COc1cccc(/C=C2\\SC(=N)N(c3ccc(F)cc3)C2=O)c1", "inhibition": "26.2%"}, {"smiles": "Cc1cc(=O)[nH]c(S)c1C#N", "inhibition": "-0.332%"}, {"smiles": "O=C(Nc1ccncc1)c1cc(-c2ccccn2)nc2ccc(Br)cc12", "inhibition": "81.4% (active)"}, {"smiles": "COC(=O)C1=CN(Cc2ccc(OC)c(OC)c2)C=C(C(=O)OC)C1c1cccs1", "inhibition": "79.3% (active)"}, {"smiles": "O=C(O)C1C2C=CC(O2)C1C(=O)NCCc1cccc(Cl)c1", "note": "(centres undefined)", "inhibition": "15.6%"}, {"smiles": "Cc1ccc(-n2ncc3c(=O)n(-c4ccc(C)c(C)c4)c(-c4ccco4)nc32)cc1", "inhibition": "-0.384%"}, {"smiles": "CCN(CC)c1ccc2cc(C(=O)O)c(=O)oc2c1", "inhibition": "179% (active)"}, {"smiles": "Cc1ccc(-c2nn(-c3ccccc3)cc2/C=C/C(=O)Nc2cccc(S(N)(=O)=O)c2)cc1", "inhibition": "14.1%"}, {"smiles": "Cc1nn(Cc2ccc(C(=O)N3N=C(C(F)F)CC3(O)C(F)F)cc2)c(C)c1[N+](=O)[O-]", "note": "(centres undefined)", "inhibition": "-2.69%"}, {"smiles": "CCc1nnc(NC(=O)CSc2nc(SC)ns2)s1", "inhibition": "8.82%"}, {"smiles": "Cc1ccc(C(=O)CS(C)(=O)=O)cc1", "inhibition": "1.08%"}, {"smiles": "O=C(COc1ccccc1F)NNC(=O)c1ccc(N2CCCCC2)c([N+](=O)[O-])c1", "inhibition": "2.35%"}, {"smiles": "COc1ccc(NC(=O)COc2ccc(C(=O)OCC(=O)N(C)C3CCS(=O)(=O)C3)cc2OC)cc1", "note": "(centres undefined)", "inhibition": "-34.5%"}, {"smiles": "COC(=O)Cn1c(=NC(=O)c2cc(OC)c(OC)c(OC)c2)sc2cc(OC)ccc21", "inhibition": "-1.02%"}, {"smiles": "O=C(Nc1ccc(Cl)cc1)Nc1ccc(Oc2cccnc2)nc1", "inhibition": "-9.14%"}, {"smiles": "O=C(CSc1cccc2cccnc12)N/N=C/c1cccnc1", "inhibition": "51.3% (active)"}, {"smiles": "Cc1cc(C)c2c(n1)nn1c(-n3ccnc3)cc(C)nc21", "inhibition": "5.47%"}, {"smiles": "COc1ccc(/C=C2/C(=O)OCc3cc(OC)c(OC)cc32)c(OC)c1", "inhibition": "1.93%"}, {"smiles": "COc1ccc(CCNCC(O)Cn2ccc3ccccc32)cc1OC", "note": "(centres undefined)", "inhibition": "37.4%"}, {"smiles": "COc1cc(N=Cc2c(O)[nH]c3ccccc23)cc(OC)c1OC", "inhibition": "34.4%"}, {"smiles": "Cc1cc(NC(=O)CN2C(=O)NC(CCc3ccccc3)C2=O)no1", "note": "(centres undefined)", "inhibition": "-23.9%"}, {"smiles": "COc1ccc2oc(=O)c(C(=O)N3CCCC3)cc2c1", "inhibition": "22%"}, {"smiles": "COc1ccc(N(CC(=O)NC2CCCC2)C(=O)CS(=O)CC(=O)Nc2ccc3c(c2)OCO3)cc1", "note": "(centres undefined)", "inhibition": "20.7%"}, {"smiles": "Cc1cccn2c(=O)c3cc(C#N)c(=NC(=O)c4cccnc4)n(CC4CCCO4)c3nc12", "note": "(centres undefined)", "inhibition": "35.1%"}, {"smiles": "Cc1cccc(-n2c(SCC(N)=O)nc3c(c2=O)C2(CCCCC2)Cc2ccccc2-3)c1", "inhibition": "6.81%"}, {"smiles": "CCOC(=O)c1ccc[n+](CC(=O)Nc2ccccc2OC(F)F)c1", "inhibition": "3.79%"}, {"smiles": "Cc1ccc2nc(S(=O)(=O)O)[nH]c2c1", "inhibition": "-5.86%"}, {"smiles": "Cc1ccc2nc(-c3ccncc3)cc(C(=O)Nc3ccc(OC(F)F)cc3)c2c1", "inhibition": "53.4% (active)"}, {"smiles": "CCOc1ccc(-c2n[nH]c(C)c2-c2ccccn2)c(O)c1", "inhibition": "-15.5%"}]}]}
